Reference: PubChem BioAssay (NCI)
About 79,000 compounds went through this panel and 15% of them were active in at least one assay; those are over-represented in the sample as a whole. Activity calls are given as the source filed them. Rule as the data show it: active = growth inhibition above about 70%; inactive = the rest.

Key:
[1] = NCI Yeast Anticancer Drug Screen. Data for the rad52 strain (AID 147);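 also: 0% = growth of vehicle-treated control cultures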; conditions: S. cerevisiae rad52 mutant growth inhibition, stronger effect = higher value
Summary of the method: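 DNA repair-defective yeast; compound exposure; growth scored against vehicle controls.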

[2] = NCI Yeast Anticancer Drug Screen. Data for the wt1 strain (AID 149);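 also: 0% = growth of vehicle-treated wt1 cultures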; conditions: S. cerevisiae wt1 strain (SPY 50644) growth inhibition, stronger effect = higher value
Summary of the method: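 wt1 strain grown with compound or vehicle; inhibition taken from the growth difference.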

[3] = NCI Yeast Anticancer Drug Screen. Data for the rad50EPP+ strain (AID 151);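 also: 0% = growth of vehicle-treated control cultures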; conditions: S. cerevisiae rad50 mutant strain, stronger effect = higher value
Summary of the method: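 rad50EPP+ yeast treated with test compounds. Readout: growth vs vehicle control.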

[4] = NCI Yeast Anticancer Drug Screen. Data for the mgt1 strain (AID 153); conditions: S. cerevisiae mgt1 mutant growth inhibition, stronger effect = higher value
Summary of the method: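 Growth inhibition relative to vehicle controls was scored for the mgt1 yeast strain after compound exposure.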

[5] = NCI Yeast Anticancer Drug Screen. Data for the rad50 strain (AID 155);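 also: 0% = growth of vehicle-only cultures of the same strain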; conditions: S. cerevisiae rad50 strain growth inhibition, stronger effect = higher value
Summary of the method: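 DNA repair mutant yeast, compound exposure, growth read-out; inhibition is taken relative to vehicle.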

[6] = NCI Yeast Anticancer Drug Screen. Data for the mec2-1 strain (AID 157); conditions: S. cerevisiae mec2-1 strain, stronger effect = higher value
Summary of the method: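 Growth inhibition is read against vehicle-treated controls after compound exposure of the mec2-1 yeast strain, which is defective in DNA damage repair or cell cycle control.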

[7] = NCI Yeast Anticancer Drug Screen. Data for the rad14 strain (AID 159);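 also: 0% = growth of vehicle-treated control cultures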; conditions: S. cerevisiae rad14 strain growth inhibition, stronger effect = higher value
Summary of the method: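 DNA repair-defective yeast, compound-exposed; % growth inhibition derived by comparison with vehicle-treated controls.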

[8] = NCI Yeast Anticancer Drug Screen. Data for the sgs1 mgt1 strain (AID 161);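 also: 0% = growth of cultures given vehicle only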; conditions: S. cerevisiae sgs1 mgt1 strain, stronger effect = higher value
Summary of the method: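 Growth of a repair-deficient yeast mutant was monitored after compound treatment and expressed as inhibition relative to vehicle-treated cultures.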

[9] = NCI Yeast Anticancer Drug Screen. Data for the CLN2oe strain (AID 163);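 also: 0% = growth of vehicle-only control cultures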; conditions: S. cerevisiae CLN2oe strain, stronger effect = higher value
Summary of the method: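 Compound-treated yeast; growth vs vehicle ctrl = % inhibition. Genetically altered strain (cell-cycle control).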

[10] = NCI Yeast Anticancer Drug Screen. Data for the cln2 rad14 strain (AID 165);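 also: 0% = growth equal to vehicle treated cultures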; conditions: S. cerevisiae cln2 rad14 strain, stronger effect = higher value
Summary of the method: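 Growth inhibition, relative to vehicle-treated controls, is the read-out. The test organism is a yeast strain with defined genetic alterations, cln2 rad14.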

[11] = NCI Yeast Anticancer Drug Screen. Data for the bub3 strain (AID 167); conditions: S. cerevisiae bub3 mutant strain, stronger effect = higher value
Summary of the method: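 In this screen, a yeast mutant lacking normal mitotic checkpoint function is challenged with compound. Relative growth versus vehicle gives the inhibition value.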

[12] = NCI Yeast Anticancer Drug Screen. Data for the wt2 strain (AID 169);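 also: 0% = growth of vehicle-treated yeast cultures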; conditions: S. cerevisiae wt2 strain growth inhibition, stronger effect = higher value
Summary of the method: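 Compound exposure of yeast; growth compared with vehicle controls; inhibition reported.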

[13] = NCI Yeast Anticancer Drug Screen. Data for the mlh1 strain (AID 171);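 also: 0% = growth of vehicle-treated control cultures of the same strain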; conditions: S. cerevisiae mlh1 strain growth inhibition, stronger effect = higher value
Summary of the method: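 Compounds are applied to a genetically altered yeast strain, and its growth is compared with that of vehicle-treated cultures to give percent inhibition.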

[14] = NCI Yeast Anticancer Drug Screen. Data for the sgs1 strain (AID 173);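 also: 0% = growth of vehicle-only control cultures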; conditions: S. cerevisiae sgs1 mutant, stronger effect = higher value
Summary of the method: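 Compounds applied to genetically altered yeast; growth compared with vehicle-treated cultures to give % inhibition.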

[15] = NCI Yeast Anticancer Drug Screen. Data for the mlh1 rad18 strain (AID 175); conditions: S. cerevisiae mlh1 rad18 strain growth inhibition, stronger effect = higher value
Summary of the method: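 Cells of a genetically altered yeast strain, deficient in DNA damage repair, were treated with compound. Their growth was then compared with that of vehicle-treated cultures to give inhibition.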

[16] = NCI Yeast Anticancer Drug Screen. Data for the rad18 strain (AID 177); conditions: S. cerevisiae rad18 mutant growth inhibition, stronger effect = higher value
Summary of the method: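 Compounds are applied to a repair-deficient yeast strain, and growth is compared with that of vehicle-treated cultures to give percent inhibition.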

[17] = at 5.0 µM (retest, dose inferred, filed as 0.5)
[18] = at 50.0 µM (retest, dose inferred, filed as 5.0)

Measured: growth inhibition

O=CNc1ccc2c(c1)C(=O)c1ccccc1-2
inactive: [1]; at 1.2 µM 8% | [1]; at 3.7 µM 15% | [1]; at 11.0 µM 40% | [2]; at 1.2 µM -2% | [2]; at 3.7 µM -1% | [2]; at 11.0 µM 8% | [2]; at 33.0 µM 27% | [3]; at 1.2 µM 5% | [3]; at 3.7 µM 12% | [3]; at 11.0 µM 26% | [4]; at 1.2 µM 4% | [4]; at 3.7 µM 5% | [4]; at 11.0 µM 9% | [4]; at 33.0 µM 47% | [5]; at 1.2 µM 13% | [5]; at 3.7 µM 22% | [5]; [17] 7% | [5]; at 11.0 µM 37% | [6]; at 1.2 µM 3% | [6]; at 3.7 µM 4% | [6]; [17] 6% | [6]; at 11.0 µM 3% | [6]; at 33.0 µM 36% | [6]; [18] 37% | [6]; at 50.0 µM 37.7% | [7]; at 1.2 µM 5% | [7]; at 3.7 µM 9% | [7]; at 11.0 µM 14% | [7]; at 33.0 µM 46% | [8]; [17] 5% | [8]; [18] 55% | [8]; at 50.0 µM 19.3% | [9]; at 1.2 µM 10% | [9]; at 3.7 µM 10% | [9]; at 11.0 µM 18% | [9]; at 33.0 µM 37% | [10]; [17] -15% | [10]; [18] -5% | [10]; at 50.0 µM 26.8% | [11]; at 1.2 µM 9% | [11]; at 3.7 µM 0% | [11]; [17] -6% | [11]; at 11.0 µM 16% | [11]; at 33.0 µM 61% | [11]; [18] 66% | [11]; at 50.0 µM 62.9% | [12]; at 1.2 µM -2% | [12]; at 3.7 µM 0% | [12]; at 11.0 µM 8% | [12]; at 33.0 µM 48% | [13]; at 1.2 µM 3% | [13]; at 3.7 µM 10% | [13]; at 11.0 µM 16% | [14]; at 1.2 µM -2% | [14]; at 3.7 µM 0% | [14]; at 11.0 µM 6% | [14]; at 33.0 µM 52% | [15]; [17] 4% | [15]; [18] 61% | [15]; at 50.0 µM 69.5% | [16]; at 1.2 µM 2% | [16]; at 3.7 µM 3% | [16]; at 11.0 µM 7% | [16]; at 33.0 µM 52%
active: [1]; at 33.0 µM 94% | [1]; at 100.0 µM 97% | [2]; at 100.0 µM 85% | [3]; at 33.0 µM 86% | [3]; at 100.0 µM 95% | [4]; at 100.0 µM 97% | [5]; at 33.0 µM 93% | [5]; [18] 75% | [5]; at 50.0 µM 94.2% | [5]; at 100.0 µM 96% | [6]; at 100.0 µM 95% | [7]; at 100.0 µM 96% | [9]; at 100.0 µM 75% | [11]; at 100.0 µM 87% | [12]; at 100.0 µM 96% | [13]; at 33.0 µM 72% | [13]; at 100.0 µM 97% | [14]; at 100.0 µM 94% | [16]; at 100.0 µM 94%

Cc1nc(-[n+]2nc(-c3ccncc3)nn2-c2ccccc2)sc1C
inactive: [1]; at 1.2 µM -2% | [1]; at 3.7 µM -2% | [1]; at 11.0 µM 0% | [1]; at 33.0 µM 38% | [1]; at 100.0 µM 5% | [2]; at 1.2 µM -1% | [2]; at 3.7 µM -2% | [2]; at 11.0 µM -14% | [2]; at 33.0 µM 9% | [2]; at 100.0 µM -11% | [3]; at 1.2 µM 3% | [3]; at 3.7 µM 16% | [3]; at 11.0 µM 41% | [3]; at 33.0 µM 44% | [3]; at 100.0 µM 36% | [4]; at 1.2 µM -4% | [4]; at 3.7 µM -5% | [4]; at 11.0 µM 8% | [4]; at 33.0 µM 54% | [5]; at 1.2 µM -3% | [5]; at 3.7 µM -46% | [5]; [17] 1% | [5]; at 11.0 µM 3% | [5]; at 33.0 µM 48% | [5]; [18] 21% | [5]; at 50.0 µM 66.2% | [5]; at 100.0 µM 58% | [6]; at 1.2 µM -1% | [6]; at 3.7 µM -2% | [6]; [17] 0% | [6]; at 11.0 µM -3% | [6]; at 33.0 µM 33% | [6]; [18] -28% | [6]; at 100.0 µM 39% | [7]; at 1.2 µM -2% | [7]; at 3.7 µM -3% | [7]; at 11.0 µM -7% | [7]; at 33.0 µM 8% | [7]; at 100.0 µM 1% | [8]; [17] 7% | [9]; at 1.2 µM -4% | [9]; at 3.7 µM -3% | [9]; at 11.0 µM -6% | [9]; at 33.0 µM 25% | [9]; at 100.0 µM 14% | [10]; [17] 0% | [10]; [18] 11% | [10]; at 50.0 µM 63.9% | [11]; at 1.2 µM -1% | [11]; at 3.7 µM -5% | [11]; [17] -45% | [11]; at 11.0 µM -5% | [11]; at 33.0 µM 38% | [11]; [18] 60% | [11]; at 50.0 µM 48% | [11]; at 100.0 µM 18%
active: [4]; at 100.0 µM 78% | [6]; at 50.0 µM 78.5% | [8]; [18] 76% | [8]; at 50.0 µM 74.8%
